Measured values as given in the supplement of paper PMC12067926.

test system: Carnobacterium 1 (Carnobacterium gallinarum); experiment: relative growth (AUC of 72 h growth curve relative to DMSO control, dAUC) (ratio); higher = more growth (less inhibition), active = hit call of the paper; conditions: 20 µM;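 active = growth AUC significantly below the DMSO wells by Dunnett test; inactive = the rest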
Method: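 Environmental bacterial isolates (Iceland stream sediment and Silwood Park soil) and whole stream-sediment communities were grown in LB from a 1:100 dilution with each pesticide at 20 µM (1% DMSO). A600 was read hourly for 72 h and the area under a spline-fitted growth curve (AUC) was computed. dAUC is the mean AUC of 3 biological replicates divided by the mean AUC of the DMSO controls. Significance was tested by Dunnett's test against the DMSO control.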

For `CON(C)C(=O)Nc1ccc(Cl)c(Cl)c1`, which relative growth is on record?
The relative growth was 1.02 (inactive).

How did the relative growth turn out when `CC1=NNC(=O)N(/N=C/c2cccnc2)C1` was run?
Its relative growth is 1.3 (inactive).

Which relative growth does the source give for `O=C1C2(Cl)C3(Cl)C4(Cl)C(Cl)(Cl)C5(Cl)C3(Cl)C1(Cl)C5(Cl)C24Cl` (stereo not given) here?
The relative growth was 0.621 (inactive).

With `N#Cc1cc(Br)c(O)c(Br)c1` as the molecule, how does the relative growth read?
The relative growth was 1.05 (inactive).

With `COC(=O)N(OC)c1ccccc1COc1ccn(-c2ccc(Cl)cc2)n1` as the molecule, how does the relative growth read?
Its relative growth is 1.36 (inactive).

Which relative growth does the source give for `CCCCCCCCCCCCNC(=N)N` here?
The relative growth was 0.0114 (active).

With `N#C/N=C1\SCCN1Cc1ccc(Cl)nc1` as the molecule, how does the relative growth read?
Its relative growth is 1.18 (inactive).

`O=C(Nc1ccccc1-c1ccc(Cl)cc1)c1cccnc1Cl` was tested. Which relative growth did it give?
Its relative growth is 0.968 (inactive).

For `O=C(O)COc1ccc(Cl)cc1Cl`, which relative growth is on record?
Its relative growth is 1.06 (inactive).

`CCc1cc(C)cc(CC)c1-c1c(OC(=O)C(C)(C)C)n2n(c1=O)CCOCC2` was tested. Which relative growth did it give?
Its relative growth is 1.01 (inactive).

For `Nc1c([N+](=O)[O-])ccc(Oc2ccccc2)c1Cl`, which relative growth is on record?
Its relative growth is 0.792 (inactive).

Which relative growth does the source give for `CSc1nc(NC(C)C)nc(NC(C)C)n1` here?
The relative growth was 0.71 (inactive).

`COP(=O)(NC(C)=O)SC` (stereo not given) was tested. Which relative growth did it give?
The relative growth was 1.08 (inactive).

How did the relative growth turn out when `C#CCN1C(=O)COc2cc(F)c(N3C(=O)C4=C(CCCC4)C3=O)cc21` was run?
The relative growth was 0.92 (inactive).

`COc1cc(C)c(C(=O)c2c(OC)ccc(Br)c2C)c(OC)c1OC` was tested. Which relative growth did it give?
The relative growth was 1.4 (inactive).

Which relative growth does the source give for `ClC1C(Cl)C(Cl)C(Cl)C(Cl)C1Cl` (stereo not given) here?
Its relative growth is 0.955 (inactive).

With `O=C(NCCc1ncc(C(F)(F)F)cc1Cl)c1ccccc1C(F)(F)F` as the molecule, how does the relative growth read?
The relative growth was 0.905 (inactive).

Which relative growth does the source give for `CC1(C)C(C=C(Cl)Cl)C1C(=O)OCc1cccc(Oc2ccccc2)c1` (stereo not given) here?
Its relative growth is 0.871 (inactive).

For `Cc1cc(C(F)(C(F)(F)F)C(F)(F)F)ccc1NC(=O)c1cccc(I)c1C(=O)NC(C)(C)CS(C)(=O)=O`, which relative growth is on record?
The relative growth was 0.956 (inactive).

For `COP(=S)(OC)Oc1nc(Cl)c(Cl)cc1Cl`, which relative growth is on record?
The relative growth was 0.447 (inactive).

With `Cc1cc(C)c(C2=C(OC(=O)CC(C)(C)C)C3(CCCC3)OC2=O)c(C)c1` as the molecule, how does the relative growth read?
Its relative growth is 1.01 (inactive).

Which relative growth does the source give for `N#CC(CCc1ccc(Cl)cc1)(Cn1cncn1)c1ccccc1` (stereo not given) here?
Its relative growth is 0.805 (inactive).

With `COCC(C)N(C(=O)CCl)c1c(C)csc1C` (stereo not given) as the molecule, how does the relative growth read?
The relative growth was 0.859 (inactive).

For `CCCCc1c(C)nc(NCC)nc1OS(=O)(=O)N(C)C`, which relative growth is on record?
The relative growth was 0.861 (inactive).

Which relative growth does the source give for `CCc1nn(C)c(C(=O)NCc2ccc(Oc3ccc(C)cc3)cc2)c1Cl` here?
Its relative growth is 1.19 (inactive).

For `O=[N+]([O-])c1cc(C(F)(F)F)c(Cl)c([N+](=O)[O-])c1Nc1ncc(C(F)(F)F)cc1Cl`, which relative growth is on record?
Its relative growth is 0.00939 (active).

For `O=C(NC(=O)c1c(F)cccc1F)Nc1ccc(OC(F)(F)C(F)OC(F)(F)F)c(Cl)c1` (stereo not given), which relative growth is on record?
Its relative growth is 0.745 (inactive).

With `CCCCC(C#N)(Cn1cncn1)c1ccc(Cl)cc1` (stereo not given) as the molecule, how does the relative growth read?
The relative growth was 0.998 (inactive).

Which relative growth does the source give for `CC(C)N(C(=O)COc1nnc(C(F)(F)F)s1)c1ccc(F)cc1` here?
Its relative growth is 1.04 (inactive).

How did the relative growth turn out when `O=C(O)CNCP(=O)(O)O` was run?
Its relative growth is 1.13 (inactive).

`CS(=O)(=O)c1ccc(C(=O)C2C(=O)CCCC2=O)c([N+](=O)[O-])c1` was tested. Which relative growth did it give?
The relative growth was 1.44 (inactive).

Which relative growth does the source give for `CC1(C)C(C=C(Cl)Cl)C1C(=O)OC(C#N)c1ccc(F)c(Oc2ccccc2)c1` (stereo not given) here?
The relative growth was 0.865 (inactive).

Which relative growth does the source give for `CC(C)N(C)S(=O)(=O)NC(=O)c1cc(-n2c(=O)cc(C(F)(F)F)n(C)c2=O)c(F)cc1Cl` here?
Its relative growth is 1.22 (inactive).

With `CC(Oc1ccc(Oc2ncc(C(F)(F)F)cc2Cl)cc1)C(=O)O` (stereo not given) as the molecule, how does the relative growth read?
Its relative growth is 1.23 (inactive).

How did the relative growth turn out when `CCSC(C)CC1CC(=O)C(/C(CC)=N/OC/C=C/Cl)=C(O)C1` (mixture of isomers) was run?
Its relative growth is 1.27 (inactive).

With `CS(=O)(=O)NC(=O)c1cc(Oc2ccc(C(F)(F)F)cc2Cl)ccc1[N+](=O)[O-]` as the molecule, how does the relative growth read?
The relative growth was 0.908 (inactive).

How did the relative growth turn out when `O=C(O)c1nc(Cl)ccc1Cl` was run?
The relative growth was 0.925 (inactive).

Which relative growth does the source give for `CCOCN(C(=O)CCl)c1c(C)cccc1CC` here?
The relative growth was 1 (inactive).

With `CC1(C)C(C=C(Cl)Cl)C1C(=O)OC(C#N)c1cccc(Oc2ccccc2)c1` (stereo not given) as the molecule, how does the relative growth read?
Its relative growth is 1.32 (inactive).

For `CNC(=O)c1cc(Cl)cc(C)c1NC(=O)c1cc(Br)nn1-c1ncccc1Cl`, which relative growth is on record?
Its relative growth is 1.24 (inactive).
